Screening data: PubChem, National Center for Advancing Translational Sciences (NCATS)
A selection: hits, their analogues and other compounds. The true share with any hit is near 5.2%.
PLK1 PBD block – blocks phosphopeptide binding to human PLK1 polo-box domain; 360,000 compounds, 2.8% hits; Potency, µM, without a hit: max response, negative = inhibition, usual class: inhibitors; Plk1 PBD binding of FITC phosphopeptide, fluorescence polarization; note: series mostly up to about 57 µM; nearly all actives have a fitted effect of over 65% in size
Sfp PPTase inh – Sfp phosphopantetheinyl transferase inhibition. Q9F4F7. Biochemical Sfp PPTase activity, qHTS. Potency, µM, for inactives: largest response in the series, negative = inhibition, hits mostly inhibitors. 310,000 compounds, 3.5% hits;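 note: the enzyme is Sfp with the accession as filed and its product quenches rhodamine fluorescence; 0% = enzyme reaction without inhibitor and -100% = no enzyme wells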
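Sfp 15 nM + cpd, 15 min RT; start w/ rhodamine-CoA 5 uM, BHQ-2-YbbR 12.5 uM (final); 50 mM Hepes pH 7.6, 10 mM MgCl2, 0.01% NP-40, 0.01% BSA; read 525/598 nm at 0 and 30 min.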
TrxR1 inh – inhibitors of rat thioredoxin reductase 1 | Potency, µM (titrated, usually from 114 µM), inactives show at the top dose activity change, negative = inhibition, actives largely listed as inhibitors | recombinant rTrxR1, NADPH fluorescence consumption, selenite substrate | 390,000 compounds, 1% hits | O89049; note: nearly all actives have a fitted effect of over 65% in size
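Rat TrxR1 (90 nM in the dispensed reagent) was pre-reduced with 400 uM NADPH for 5 min at room temperature, then incubated with compound for 15 min. After 400 uM selenite was added, NADPH fluorescence (Ex 340/Em 450 nm) was followed for 8 min.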
VDR inhibitor – vitamin D3 receptor (human) inhibition. P11473. VDR-SRC2-3 peptide fluorescence polarization, 2 h. Potency, µM, for the others: max response, negative = inhibition, usual class: inhibitors. 400,000 compounds, 0.93% hits. AID 504847
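VDR–SRC2-3 interaction, FP format. Cmpds 23 nl via pintool, brief spin, 2 h ambient incubation.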
TrxR1 substrate – is turned over as a substrate by rat TrxR1 | O89049 | purified TrxR1 substrate turnover, NADPH consumption readout | Potency, µM (series often up to 114 µM), without a hit: at the top dose activity change, negative = substrate turnover | 390,000 compounds, 0.01% hits | AID 588456; note: nearly all actives have a fitted effect of over 50% in size
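Rat TrxR1, dispensed at 90 nM, was prereduced with 400 uM NADPH (final) for 5 min at ~22 deg C, then incubated with compound 15 min before 400 uM selenite. A first-read NADPH fluorescence drop versus no-compound background flagged substrates.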
IDH1 R132H inh – blocks human mutant IDH1 R132H enzyme. O75874. IDH1-R132H enzyme, NADPH consumption, diaphorase/resazurin fluorescence. Potency, µM (top dose mostly 76.6 µM), for the others: at the highest dose activity change, negative = inhibition, actives largely listed as inhibitors. 390,000 compounds, 0.093% hits; note: nearly all actives have a fitted effect of over 65% in size
Target sequence (O75874 whole entry R132H, stated change not applied): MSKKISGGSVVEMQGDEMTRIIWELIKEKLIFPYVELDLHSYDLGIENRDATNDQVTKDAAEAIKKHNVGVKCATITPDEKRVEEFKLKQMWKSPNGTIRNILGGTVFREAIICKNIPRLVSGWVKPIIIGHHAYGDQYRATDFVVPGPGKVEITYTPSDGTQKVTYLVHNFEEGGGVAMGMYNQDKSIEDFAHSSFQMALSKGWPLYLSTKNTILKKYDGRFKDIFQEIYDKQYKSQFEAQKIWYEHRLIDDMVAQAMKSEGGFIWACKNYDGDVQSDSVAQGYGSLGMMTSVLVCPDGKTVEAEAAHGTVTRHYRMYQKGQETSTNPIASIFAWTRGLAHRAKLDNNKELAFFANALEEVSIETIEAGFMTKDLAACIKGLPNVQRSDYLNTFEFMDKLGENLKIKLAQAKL
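IDH1-R132H (0.5 ug/mL) preincubated 30 min with compound, then NADPH (0.016 mM) and alpha-KG (2 mM) added; 80 min at RT, pH 7.5. Remaining NADPH coupled via diaphorase/resazurin to fluorescence (540/590 nm); concentration-response curves normalized to no-enzyme control.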
Numbers without * were called inactive; ? = inconclusive; . = not tested or not shown; [ ] = remark or other dose. Calls come from the whole dose curve; as a rule, active = well fitted curve in the direction sought with a large enough effect; inconclusive = small, poorly fitted or top-dose-only effect, or another doubt; inactive = no such curve, though single readings can be large; an effect the other way counts as inactive or inconclusive. Unless noted, % is set by controls: 0 for no effect and ±100 for the full control effect; potency is the fitted concentration of half-maximal effect.

SMILES | PLK1 PBD block | Sfp PPTase inh | TrxR1 inh | VDR inhibitor | TrxR1 substrate | IDH1 R132H inh
COc1ccc(NC(=O)CN(C)C(=O)c2ccccc2Sc2ncnc3sc(C)c(C)c23)cc1 | -12% | . | 10%[57.1 µM] | -1% | -4%[57.1 µM] | 4%
CNC(=O)c1c[nH]c2ccc(S(=O)(=O)Nc3cccc(SC)c3)cc2c1=O | -2% | 19% | 19% | 7% | 3% | 0%
Cc1c(-c2cccc(NC(=O)Nc3ccccc3)c2)nc2ncccn12 | . | . | 21%[57.1 µM] | -2% | 31%[57.1 µM] | 5%
CCOC(=O)c1sc2cccc(F)c2c1S(=O)(=O)N1CCN(c2cccc(Cl)c2)CC1 | . | . | 19%[57.1 µM] | -1% | 2%[57.1 µM] | 12%
CCOC(=O)C1=C(C)N(c2ccccc2)C(=O)/C1=C\c1ccc(O)c(OC)c1 | ? | 6.3µM* | ? | ? | -16% | -4%
O=C(c1cccnc1Cl)N1CCOCC1 | 19µM* | -6% | 23%[57.1 µM] | ? | 10%[57.1 µM] | 1%
CCS(=O)(=O)Nc1ccc(Cc2ccncc2)cc1 | 30µM* | -6% | -4% | -1% | 12%[57.1 µM] | 9%
Cc1cc(SCC(=O)N/N=C/c2ccc(O)c(O)c2O)c(C)cc1Br | 6µM* | 10µM* | -28% | -18% | -13% | -9%
O=C1OCc2nc3cc4c(cc3c(-c3ccc(F)cc3)c21)OCO4 | 24µM* | -1% | 51% | ? | 49% | -9%
COc1ccc(NC(=O)/C=C/c2ccc(C)o2)cc1S(=O)(=O)N1CCOCC1 | -13% | 50µM* | -79%[57.1 µM] | -21% | -3%[11.4 µM] | 4%
COC(=O)c1ccc2c(c1)NC(=O)C(N1CCOCC1)S2 (stereo not drawn) | 2% | 13% | 13% | -8% | 5% | -1%
O=c1c2cc(F)ccc2sn1-c1ccc(F)cc1 | 3.4µM* | . | 129% | 18µM* | -11% | -5%
CCC(=O)N1CCc2cc(S(=O)(=O)NC(CC(C)C)C(=O)NCc3cccc(OC)c3)ccc21 (stereo not drawn) | . | . | 8% | 6% | -1% | 0%
C=CCNC(=S)Nc1ccc(C(N)=O)cc1 | -9% | -2% | 24%[57.1 µM] | -13% | -14%[57.1 µM] | 3%
CCCOC(=O)/C(=C\C=C\c1ccco1)NC(=O)c1ccccc1 | -28% | 50µM* | -26%[57.1 µM] | 13% | -2%[57.1 µM] | -2%
CN(C)Cc1nc2ccccc2c(=O)n1Cc1nc(-c2cccc([N+](=O)[O-])c2)cs1 | ? | 3% | 25%[57.1 µM] | -3% | 4%[57.1 µM] | -7%
O=Cc1sc(=O)n(Cc2cccc(C(=O)O)c2)c1Cl | 30µM* | 45µM* | 3.2µM* | 79µM* | 6% | 2%
CC(=O)Nc1ccc(SC[C@H](CC(C)C)N2CCN(CCc3ccccc3)CCC2=O)cc1 | 19µM* | -21% | 19%[57.1 µM] | 3% | 4%[57.1 µM] | 4%
O=C(Nc1ccc(F)c(Cl)c1)NC1CC1 | -5% | -12% | 12% | 10% | 4% | -8%
COc1cccc(N2CC(NC(=O)/C=C\c3ccc4c(c3)OCO4)CC2=O)c1 (stereo not drawn) | . | . | 19%[57.1 µM] | 19% | 3%[57.1 µM] | -9%
CC(=O)N1CCN(C(=O)c2ccc(-c3cccc(C(F)(F)F)c3)o2)CC1 | -10% | . | 40µM* | -24% | -3% | 9%
O=C(Nc1cccc(C(F)(F)F)c1)c1ccc2nc(-c3ccco3)c(-c3ccco3)nc2c1 | 5.3µM* | 28µM* | 5µM* | 20µM* | -5% | -5%
Cc1ccc(/C=C/c2nc3ccccc3[nH]2)o1 | 27µM* | 5µM* | 22µM* | -7% | 6%[57.1 µM] | -6%
CCC(C)C(N)C1=NC(C(=O)N[C@@H](CC(C)C)C(=O)N[C@H](CCC(=O)[O-])C(=O)N[C@H](C(=O)N[C@H]2CCCCNC(=O)[C@H](CC(N)=O)NC(=O)[C@@H](CC(=O)[O-])NC(=O)[C@H](Cc3cnc[nH]3)NC(=O)[C@@H](Cc3ccccc3)NC(=O)[C@H]([C@@H](C)CC)NC(=O)[C@@H](CCCN)NC2=O)[C@@H](C)CC)CS1.[Zn+2] (stereo partly drawn) | -10% | . | 4% | ? | 3% | 32µM*
COc1ccc(OC)c([C@@H]2Nc3ccc(C(=O)O)cc3[C@@H]3C=CC[C@@H]32)c1 | . | . | 1%[57.1 µM] | 3% | 5%[57.1 µM] | -3%
COc1ccccc1Cc1nc2ccccc2nc1SCC(=O)N1CCC(C)CC1 | . | . | 0%[57.1 µM] | 6% | 3%[57.1 µM] | 7%
